About 83,000 compounds went through this panel and 20% of them were active in at least one assay; those are over-represented in the sample as a whole.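 How to read the values: 0–100, growth inhibition (40 = 60% inhibited); 0, no net growth; -100 to 0, cell death (-40 = 40% of starting cells died; -100 = all dead).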 Values without a mark were called inactive. Calls of active or inactive are those of the source. How the source made its calls: active means growth percent below 10; inactive means the rest.
Key:
Assay in all cases: NCI-60 one-dose screen, 48 h (100 = growth as untreated, 0 = no growth, -100 = all killed)
Conditions in all cases: 10 µM unless noted
[1] = tested on: SK-MEL-2 melanoma
[2] = tested on: SN12C renal
[3] = tested on: UO-31 renal
[4] = tested on: TK-10 renal
[5] = tested on: ACHN renal
[6] = tested on: CAKI-1 renal
[7] = tested on: A498 renal
[8] = tested on: CCRF-CEM leukemia
[9] = tested on: MOLT-4 leukemia

Structure (SMILES) | growth [1] | growth [2] | growth [3] | growth [4] | growth [5] | growth [6] | growth [7] | growth [8] | growth [9]
N#C/C(=C\c1ccc(Br)cc1)n1nnc2ccc(F)cc21 | 13.8% | -51.2% (active) | -36.4% (active) | -3.76% (active) | -37.9% (active) | -4.59% (active) | -15.6% (active) | -10.2% (active) | -20% (active)
COc1cc(C(=O)n2nc(N3CCN(C)CC3)c3cc(N)ccc32)cc(OC)c1OC | 70.9% | 39.6% | 26.4% | 59.1% | 36.8% | 57.3% | -3.79% (active) | 20.2% | 17.3%
COc1ccc2c(O)c(/C=C3\N=Nc4ccccc43)oc2c1C[C@@H]1CCNC[C@H]1F | 96.9% | 67.7% | 50.5% | 84.2% | 61.3% | 64.8% | 57.9% | -16.3% (active) | 68%
Cc1ccccc1/C=C1\CN(C(=O)OC(C)(C)C)C/C(=C\c2ccccc2C)C1=O | 86.4% | -6.85% (active) | 31.9% | 30.3% | -21.7% (active) | 28.8% | 84.8% | 2.95% (active) | 10.8%
O=C1N[C@@H]2NC(=[N+]3CCOCC3)N[C@@H]2N1 | 118% | 97.8% | 87.3% | 103% | 104% | 91.5% | 98.3% | 108% | 103%
COc1cc(-c2nc(SCCC(C)C)nc(Nc3ccccc3Cl)c2C#N)cc(OC)c1OC | 101% | 90% | 69.7% | 125% | 97.1% | 78.9% | 85.3% | 92.1% | 87.4%
Cc1nc(N2CCOCC2)sc1S(N)(=O)=O | 98.6% | 94.5% | 86.5% | 90.1% | 100% | 96.9% | 93.4% | 105% | 107%
CCc1nc2c(=O)[nH]cnc2o1 | 113% | 109% | 75.7% | 108% | 105% | 100% | 102% | 108% | 108%
CC1=NN(c2nc(SCC(=O)Nc3nc4ccc(C)cc4s3)nc(-c3ccccc3)c2C#N)C(=O)C1 | 111% | 95.6% | 67.8% | 131% | 96.3% | 87.3% | 101% | 107% | 99.8%
CCOC(=O)C(=Cc1cccc(Cl)c1)C(=O)OCC | 25.3% |  | -56.2% (active) | 3.56% (active) | -72.9% (active) | 61.5% | 112% | -1.23% (active) | 13.4%
COc1cc(N2C(=O)[C@H](O)C2c2ccc(SC)cc2)cc(OC)c1OC (some centres undefined) | 16.6% | 28.7% | 43.5% | 40.7% | 31.8% | 23.6% | -1.79% (active) | 3.99% (active) | 4.67% (active)
C#CCOc1cccc(Nc2ncnc3ccc(NC(=O)CCl)cc23)c1 | -47.9% (active) | -24.7% (active) |  | -60.8% (active) | -80.8% (active) | 1.72% (active) | -2.12% (active) | -56.9% (active) | -25.1% (active)
CCOC(=O)/C=C1\S/C(=N\Nc2cc(=O)[nH]c3ccc(Cl)cc23)N(c2ccccc2)C1=O | 105% | 93.1% | 75.2% | 107% | 91.6% | 83.3% | 115% | 3.19% (active) | 21%
Cc1cccnc1NC(=S)Nc1ncccc1C | 103% | 98.4% | 108% | 90.1% | 109% | 70.7% | 115% | 91.4% | 60.3%
N#Cc1cccc(NC(=O)c2oc3ccccc3c2-c2cnn(-c3ccccc3)c2)c1 | 88.1% [50 µM] | 78.3% [50 µM] | 59% [50 µM] | 88.2% [50 µM] | 80.6% [50 µM] | 63.2% [50 µM] | 89.5% [50 µM] | -21.3% [50 µM] (active) | -5.03% [50 µM] (active)
CC(C)CCNC(=O)Cn1cccc(NC(=O)OCc2ccccc2)c1=O | 112% | 103% | 76% | 130% | 103% | 70.3% | 117% | 96.6% | 106%
COc1cc(-c2cc(-c3ccc(N(C)C)cc3)nc(N3CCC(O)CC3)c2C#N)cc(OC)c1OC | -54.2% (active) | 26.4% | -45.1% (active) | 14.9% | 15.1% | -22.6% (active) | 26.3% | 26.6% | 2.62% (active)
CCCCCCC1(C)NCCO1 (centres undefined) | 109% | 103% | 83.7% | 111% | 103% | 92.9% | 96.1% | 90.2% | 104%
Cc1nnc(NC(=O)c2nc(S(=O)(=O)Cc3ccc(F)cc3)ncc2Cl)s1 | 89.5% | 64.7% | 73.6% | 79% | 96.5% | -86.3% (active) | 115% | -43.3% (active) | 11.3%
C=CCc1c(O)c(C(=O)/C=C/c2ccc(Cl)cc2)c(OC)c2ccoc12 | 15.7% | 57.2% | 51.4% | 57.2% | 55% | 19.5% | 46.9% | 21.4% | 15.3%
O=C(/C=C/c1ccccc1)c1cccc(OCCCOc2cccc(C(=O)/C=C/c3ccccc3)c2)c1 | 101% | 94.2% | 74.2% | 107% | 102% | 86.4% | 92% | 76.5% | 86.9%
C=C(C)[C@@H]1CC[C@]2(C(=O)NCCNCCN)CC[C@]3(C)[C@H](CC[C@@H]4[C@@]5(C)C/C(=C/c6ccncc6)C(=O)C(C)(C)[C@@H]5CC[C@]43C)[C@@H]12 | 108% | 96.5% |  | 118% | 100% | 85.6% | 95.7% | 97.1% | 82.9%
O=C1/C(=C/c2cccs2)SC(=S)N1CCCN1CCOCC1 | 101% | 83.3% | 82.4% | 122% | 95.3% | 91.5% | 72.2% | 87.5% | 101%

Reference: PubChem BioAssay (NCI)
